Source: PubChem BioAssay
The list is not random: actives were taken first. Their share in the collection is about 9.9%.
MCF10A rerep – inducers of DNA re-replication in MCF 10A breast cells. MCF 10A DNA re-replication, Hoechst nuclear intensity, 48 h. Potency, µM (series often up to 46.1 µM), for inactives: top-dose activity, positive = re-replication, usual class: activators. AID 624296. 2.9% of 350,000 active; note: potency is the fitted concentration of half-maximal effect; % of control where 0% means no effect; nearly all actives have a fitted effect of over 50% in size
KB-3-1 tox – kills parental KB-3-1 adenocarcinoma cells | KB-3-1 viability, CellTiter-Glo ATP luminescence, 72 h | Potency, µM (doses to about 46.1 µM), hits mostly cytotoxic | 1.4% of 400,000 active | AID 1347075; note: potency is the fitted concentration of half-maximal effect; % is set by controls: 0 for no effect and ±100 for the full control effect; nearly all actives have a fitted effect of over 60% in size
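Cytotoxicity measured as CellTiter-Glo luminescence after 72 h at 37 C. Compound titrations were pinned onto drug-naive KB-3-1 parental adenocarcinoma cells grown in DMEM with 10% FBS, and normalized data fitted to concentration-response curves.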
IL-1B inflam inh – blocks inflammasome-driven IL-1 beta release; AID 743279; 4.7% of 360,000 active; activity change, % at 57.5 µM; THP-1 LPS/ATP IL-1B secretion, AlphaLISA, 16 h; active compounds read low; in the data active = activity change below about -50%; inconclusive = mostly about -30% to -49%; note: % is set by controls: 0 for no effect and ±100 for the full control effect
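THP-1 cells pretreated 1 hr with compounds (up to 57.5 uM final), then stimulated with LPS (250 ng/mL final) plus ATP (1.25 mM final); secreted IL-1B measured by AlphaLISA after 16 hr, decreased signal indicating inhibition.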
SW480 rereplic – induces DNA re-replication in SW480 colon adenocarcinoma cells. 1.8% of 340,000 active. AID 624297. Potency, µM (titrated, usually from 46.1 µM), for inactives: top-dose re-replication activation, hits mostly activators. SW480 DNA re-replication, Hoechst DNA content imaging, 48 h; note: potency is the fitted concentration of half-maximal effect; % of control where 0% means no effect; nearly all actives have a fitted effect of over 55% in size
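DNA re-replication was detected as more nuclei of elevated Hoechst intensity after 48 hr exposure to compound (23 nL pinned per well of 250 cells).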
KB-V1 cytotox – kills drug-selected multidrug resistant KB-V1 cells. Potency, µM (doses to about 46.1 µM), usual class: cytotoxic. 3.4% of 400,000 active. KB-V1 MDR cells viability, CellTiter-Glo, 72 h; note: potency is the fitted concentration of half-maximal effect; % is set by controls: 0 for no effect and ±100 for the full control effect; nearly all actives have a fitted effect of over 60% in size
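KB-V1, DMEM (no phenol red) + 10% FBS; cpd pin-transferred, titration series; 72 h, 37 degrees C; CellTiter-Glo, luminescence. Data normalized, curve-fit.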
Numbers without * were called inactive; i = inactive; u = inconclusive; x = not tested or not shown; [ ] = remark or other dose. Unless noted, calls come from the whole dose curve; as a rule, active = well fitted curve in the direction sought with a large enough effect; inconclusive = small, poorly fitted or top-dose-only effect, or another doubt; inactive = no such curve, though single readings can be large; an effect the other way counts as inactive or inconclusive.

SMILES	MCF10A rerep	KB-3-1 tox	IL-1B inflam inh	SW480 rereplic	KB-V1 cytotox
O=C(CNC(=O)c1ccc(Cl)cc1)NCCCn1ccnc1	-4%	i	0	-5%	i
CCCC(=O)OCCNc1cc(Sc2nccn2C)c2nonc2c1[N+](=O)[O-]	u	u	-101*	20%	i
COc1ccccc1CN(Cc1nc2ccccc2c(=O)[nH]1)C(=O)Nc1ccc(C)cc1	2%	i	-4	1%	21µM*
Cc1cc(NC2CCCCC2)nc(N2CCOCC2)n1	21%	i	-20	6%	i
CCOC(=O)NC1(NC2CCCCC2)Oc2ccccc2O1	u	i	25	20%	i
CCN(C(=O)COC(=O)c1cc(-c2ccccc2)nc2c1c(C)nn2-c1ccccc1)C1CCS(=O)(=O)C1 (stereo not drawn)	u	i	25	5%	i
CCCOc1ccc(/C=C/C(=O)Nc2sc(C)c(C)c2C(=O)OCC)cc1OC	x	i	x	x	i
CN(CC(=O)Nc1cccc(F)c1)C(=O)CCSc1ccc(F)cc1	u	8.2µM*	-1	17%	u
O=[N+]([O-])c1ccc(Cc2ccccn2)cc1	1%	i	25	-8%	i
Cc1ccccc1-c1cc(C(=O)NCc2cccc(Br)c2)nn1CC1CC(c2cccc([N+](=O)[O-])c2)=NO1 (stereo not drawn)	36%	i	-7	-16%	i
COc1ccccc1C(=O)NCC1(c2ccccc2)CCCC1	7%	i	-77*	u	i
C=C1C(=O)C2=CC1CCC(=O)C1(C)CCC(OC(C)=O)C(C)(C)C1CC2O (stereo not drawn)	9.2µM*	8.2µM*	-107*	2.1µM*	6.5µM*
CC1(Cc2ccc(C(F)(F)F)o2)C(=O)Nc2cc(-c3ccc(F)cc3F)ccc21 (stereo not drawn)	x	u	-64*	x	u
O=[N+]([O-])c1ccc(N2CCN(c3ccccc3O)CC2)c(Cl)c1	14%	i	u	10%	u
COc1ccc(C(=O)Nc2cc(C(=O)c3ccccc3)c(C)oc2=O)cc1	u	i	-11	u	i
Cc1ccc(F)cc1NC(=O)COC(=O)C1CCN(c2ccc(C(F)(F)F)cn2)CC1	-4%	i	20	-4%	u
CCn1cc(C(=O)NCCC(C)C)c(=O)c2cc(F)c(N3CCN(C)CC3)cc21	-8%	i	-3	-10%	i
Cc1ccc2cc3c(N)[nH]nc3nc2c1	-7%	i	0	x	18µM*
CNC(=O)c1c(NC(=O)C2=COCCO2)sc2c1CCN(C(=O)OC)C2	3%	i	-6	-3%	i
CC(C)Cn1cnc2c(SCc3ccccc3)nc(N)nc21	13%	i	-50*	-1%	i
CC1=NOC(=O)/C1=C/c1ccc(O)cc1	u	i	-4	u	u
Cn1nnnc1Sc1ncnc2scc(-c3ccc4c(c3)OCO4)c12	23µM*	i	x	12%	i
CCOc1cc(/C=C(\C#N)C(=O)Nc2ccc(OC)cc2)ccc1OCc1cc(=O)n2nc(CC)sc2n1	x	i	x	x	i
CCc1ccc2c(CN3CCN(Cc4ccccc4)CC3)cc(=O)oc2c1	16%	i	-61*	-1%	i
CC(C)C(=O)Nc1nnc2n1CCS2	x	i	x	x	i
SMILES	MCF10A rerep	KB-3-1 tox	IL-1B inflam inh	SW480 rereplic	KB-V1 cytotox
Oc1ccccc1CNCC12CC3CC(CC(C3)C1)C2	-2%	i	-87*	u	i
O=C(NC(c1ccc(Cl)cc1)c1ccsc1)C1CCN(Cc2ccc(Oc3ccccc3)cc2)CC1 (stereo not drawn)	x	i	-63*	x	i
CC[C@@H]1[C@H]2CCCC(=O)N3CC[C@@H](C[C@@H]1OC(=O)Nc1ccccc1)[C@@H]23	9%	i	-11	-3%	u
CCOC(=O)c1cc2c(=Cc3ccc(N(C)C)cc3)c3ccccc3n2[n+]1C	25%	2.1µM*	-101*	u	u
CC(=O)c1ccc(OCCCC(=O)NCCc2ccc(C(F)(F)F)cc2)cc1	-9%	i	-11	-10%	i
C/C(=N\S(=O)(=O)c1ccc(C)cc1)N1CCN(S(=O)(=O)c2ccccc2)C1C(C)C (stereo not drawn)	-1%	i	0	6%	5.8µM*
NC(=O)CC(NC(=O)c1ccccc1)c1ccc(NCCN2CCCCC2)c([N+](=O)[O-])c1 (stereo not drawn)	-2%	i	1	4%	i
Cn1ncc2c(N3CCN(c4ccc(Cl)c(Cl)c4)CC3)ncnc21	11%	i	-60*	-4%	2.3µM*
CCN(CC)CCNC(=S)Nc1ccc2nc(N3CCCC3)cc(C)c2c1	u	15µM*	-66*	u	i
COc1ccc(-c2c(C#N)c(SCC(=O)c3cc4ccccc4oc3=O)nc(C)c2C(=O)Nc2ccccc2)cc1	5.2µM*	18µM*	26	21µM*	u
CCN(c1ccccc1)S(=O)(=O)c1ccc(NC(=O)c2nc(S(C)(=O)=O)ncc2Cl)cc1	u	5.2µM*	-97*	5.2µM*	u
O=C(CCCN1C(=O)/C(=C\c2ccccc2)SC1=S)Nc1cccc(C(=O)O)c1	-6%	i	-2	6%	i
CCOC(=O)C1CCCN(c2cc(C)nc3c(-c4ccccc4OC)c(C)nn23)C1 (stereo not drawn)	x	i	x	x	i
Cc1cc(NC(=O)c2cccc(Br)c2)n[nH]1	-4%	i	-2	3%	i
Nc1n[nH]c2c1C1(CCCCC1)Cc1ccccc1-2	6%	i	-4	5%	u
O=C(N/N=C/c1sc2ccccc2c1O)c1cccc2ccccc12	u	i	96	u	u
COc1ccc(Cl)cc1NC(=O)CN(C)C(=O)CCC(=O)c1cc(C)sc1C	8%	i	-53*	3%	i
CC(C)c1ccc(NC(=O)Nc2nc(C(N)c3ccccc3Cl)cs2)cc1 (stereo not drawn)	x	i	-77*	x	u
COc1ccc(CCNC(=O)c2cccc(S(=O)(=O)N3CCc4ccccc4C3)c2)cc1	u	i	u	-2%	i
